# Values without a mark were called inactive. Results filed as inconclusive are left out. Entries that show only a call come without a potency. The source made the active and inactive calls. Unless noted, calls come from the whole dose curve; as a rule, active = well fitted curve in the direction sought with a large enough effect in the repeat runs; inconclusive = weak or mixed curves; inactive = no such curve, though single readings can be large; an effect the other way counts as inactive or inconclusive.
# What was measured:
# [1] = target: Thyrotropin-releasing hormone receptor (Homo sapiens) (UniProt P34981); assay: qHTS assay to identify small molecule agonists of the thyrotropin-releasing hormone receptor (TRHR) signaling pathway (AID 1346891; calls by dose curve;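 note: HEK293 cells expressing TRHR with calcium dye readout; series mostly up to about 58 µM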)
# Chain of Thyrotropin-releasing hormone receptor (Homo sapiens) (P34981 whole entry, looked up): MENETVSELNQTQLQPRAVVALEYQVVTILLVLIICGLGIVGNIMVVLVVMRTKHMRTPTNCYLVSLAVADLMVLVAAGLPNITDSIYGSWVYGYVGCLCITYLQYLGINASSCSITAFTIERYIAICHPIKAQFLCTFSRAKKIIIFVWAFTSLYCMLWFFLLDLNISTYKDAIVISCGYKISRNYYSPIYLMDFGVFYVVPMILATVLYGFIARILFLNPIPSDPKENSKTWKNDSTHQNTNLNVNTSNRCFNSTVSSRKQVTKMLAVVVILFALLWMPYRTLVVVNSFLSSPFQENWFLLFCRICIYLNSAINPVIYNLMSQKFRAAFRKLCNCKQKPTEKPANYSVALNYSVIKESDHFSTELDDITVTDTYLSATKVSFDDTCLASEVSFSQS
# Outline: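 Compounds were tested as agonists at 15 concentrations, in triplicate, on TRHR-Hek293 cells; calcium-sensitive dye fluorescence was recorded for 3 min following addition.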
# [2] = Human pregnane X receptor (PXR) small molecule agonists, qHTS cell viability counter screen (AID 1346977); note: nearly all actives have a fitted effect of over 50% in size; note: potency is the fitted concentration of half-maximal effect
# Outline: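 Viability counter screen: CellTiter-Fluor signal in PXR-Luc HepG2 cells, 24hr compound exposure, 37C, 5% CO2.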
# [3] = Caspase-3/7 induction in HepG2 cells by small molecules, qHTS assay (AID 1346978); note: nearly all actives have a fitted effect of over 15% in size
# Outline: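 Wild-type HepG2 cells, 2,000/well, settled 5 hr at 37 C and 5% CO2, then compound-treated for 17 hr; caspase-3/7 activity read by luminescent Caspase-Glo 3/7 after 30 min at room temperature.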
# [4] = Caspase-3/7 induction in CHO-K1 cells by small molecules, qHTS cell viability counter screen (AID 1346979); note: nearly all actives have a fitted effect of over 35% in size; note: potency is the fitted concentration of half-maximal effect
# Outline: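 Viability readout by fluorescence (CellTiter-Fluor) on wild-type CHO-K1 cells exposed for 16hr at 37C and 5% CO2 to compounds delivered in DMSO; reagent incubated 1hr before reading.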
# [5] = target: Nuclear receptor subfamily 1 group I member 2 (Homo sapiens) (UniProt O75469); assay: Human pregnane X receptor (PXR) small molecule agonists, qHTS assay (AID 1346982); note: nearly all actives have a fitted effect of over 35% in size; note: potency is the fitted concentration of half-maximal effect
# Chain of Nuclear receptor subfamily 1 group I member 2 (Homo sapiens) (O75469 whole entry, looked up): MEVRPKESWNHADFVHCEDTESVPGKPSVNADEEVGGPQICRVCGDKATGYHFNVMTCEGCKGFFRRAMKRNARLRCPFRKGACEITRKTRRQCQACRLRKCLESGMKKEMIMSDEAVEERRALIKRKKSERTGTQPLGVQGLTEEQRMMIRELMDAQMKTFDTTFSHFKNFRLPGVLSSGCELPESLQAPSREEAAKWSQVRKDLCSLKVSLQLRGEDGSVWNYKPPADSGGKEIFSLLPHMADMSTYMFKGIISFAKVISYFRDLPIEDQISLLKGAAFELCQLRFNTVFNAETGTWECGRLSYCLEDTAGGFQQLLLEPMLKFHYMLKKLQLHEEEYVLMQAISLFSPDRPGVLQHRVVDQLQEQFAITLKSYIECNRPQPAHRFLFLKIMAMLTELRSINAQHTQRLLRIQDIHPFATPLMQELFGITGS
# Outline: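 Agonist mode: luminescence from ONE-Glo after 24 h compound exposure at 37C in HepG2 cells carrying hPXR-responsive CYP3A4 luciferase, plated in charcoal-stripped serum medium 5 h beforehand.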
# [6] = target: Cytochrome P450 2D6 (Homo sapiens) (UniProt P10635); assay: Cytochrome P450 Family 2 Subfamily D Member 6 (CYP2D6) small molecule antagonists: luciferase reporter qHTS assay (AID 1671196); note: nearly all actives have a fitted effect of over 50% in size; note: potency is the fitted concentration of half-maximal effect
# Chain of Cytochrome P450 2D6 (Homo sapiens) (P10635 whole entry, looked up): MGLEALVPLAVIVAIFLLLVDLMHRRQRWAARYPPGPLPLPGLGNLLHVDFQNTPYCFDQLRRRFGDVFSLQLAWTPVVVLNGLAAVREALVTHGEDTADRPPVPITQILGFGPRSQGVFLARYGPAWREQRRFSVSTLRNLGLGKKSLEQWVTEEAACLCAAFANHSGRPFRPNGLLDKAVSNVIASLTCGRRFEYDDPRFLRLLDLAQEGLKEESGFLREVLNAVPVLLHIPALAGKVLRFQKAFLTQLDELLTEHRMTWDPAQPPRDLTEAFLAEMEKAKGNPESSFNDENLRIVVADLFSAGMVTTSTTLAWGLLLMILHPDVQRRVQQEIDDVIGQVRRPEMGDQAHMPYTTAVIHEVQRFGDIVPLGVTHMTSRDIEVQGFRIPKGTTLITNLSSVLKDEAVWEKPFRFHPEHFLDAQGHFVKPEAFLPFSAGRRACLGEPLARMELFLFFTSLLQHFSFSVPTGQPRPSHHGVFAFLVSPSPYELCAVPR
# Outline: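 CYP2D6 activity was followed as luminescence from its luciferin product after a 1 h NADPH-driven reaction at room temperature. Enzyme-substrate mix and compound were pre-incubated for 10 min, and the signal was read 20 min after adding detection reagent.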
# [7] = target: Cytochrome P450 2C19 (Homo sapiens) (UniProt P33261); assay: Cytochrome P450 Family 2 Subfamily C Member 19 (CYP2C19) small molecule antagonists: luciferase reporter qHTS assay (AID 1671197); note: nearly all actives have a fitted effect of over 65% in size; note: potency is the fitted concentration of half-maximal effect
# Chain of Cytochrome P450 2C19 (Homo sapiens) (P33261 whole entry, looked up): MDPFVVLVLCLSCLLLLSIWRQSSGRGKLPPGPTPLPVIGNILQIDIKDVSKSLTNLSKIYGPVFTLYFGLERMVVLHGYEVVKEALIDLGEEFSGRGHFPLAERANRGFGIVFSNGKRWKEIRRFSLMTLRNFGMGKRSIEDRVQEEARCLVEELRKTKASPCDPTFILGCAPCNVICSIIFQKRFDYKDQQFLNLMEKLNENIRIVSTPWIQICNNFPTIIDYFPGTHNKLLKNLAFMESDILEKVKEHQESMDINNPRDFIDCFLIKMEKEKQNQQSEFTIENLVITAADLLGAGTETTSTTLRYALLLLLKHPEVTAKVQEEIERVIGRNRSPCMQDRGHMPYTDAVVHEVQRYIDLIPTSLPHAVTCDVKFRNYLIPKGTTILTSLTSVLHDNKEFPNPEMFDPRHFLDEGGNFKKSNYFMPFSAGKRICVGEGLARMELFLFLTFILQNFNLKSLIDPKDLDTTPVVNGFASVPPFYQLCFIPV
# Outline: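 P450-Glo CYP2C19 screening system; proluciferin substrate; DMSO compound stocks; 10 min RT preincubation; NADPH regeneration, 1 h at 37C; luciferin detection reagent, 20 min RT; luminescence as RLU.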
# [8] = target: Cytochrome P450 2C9 (Homo sapiens) (UniProt P11712); assay: Cytochrome P450 Family 2 Subfamily C Member 9 (CYP2C9) small molecule antagonists: luciferase reporter qHTS assay (AID 1671198); note: nearly all actives have a fitted effect of over 50% in size; note: potency is the fitted concentration of half-maximal effect
# Chain of Cytochrome P450 2C9 (Homo sapiens) (P11712 whole entry, looked up): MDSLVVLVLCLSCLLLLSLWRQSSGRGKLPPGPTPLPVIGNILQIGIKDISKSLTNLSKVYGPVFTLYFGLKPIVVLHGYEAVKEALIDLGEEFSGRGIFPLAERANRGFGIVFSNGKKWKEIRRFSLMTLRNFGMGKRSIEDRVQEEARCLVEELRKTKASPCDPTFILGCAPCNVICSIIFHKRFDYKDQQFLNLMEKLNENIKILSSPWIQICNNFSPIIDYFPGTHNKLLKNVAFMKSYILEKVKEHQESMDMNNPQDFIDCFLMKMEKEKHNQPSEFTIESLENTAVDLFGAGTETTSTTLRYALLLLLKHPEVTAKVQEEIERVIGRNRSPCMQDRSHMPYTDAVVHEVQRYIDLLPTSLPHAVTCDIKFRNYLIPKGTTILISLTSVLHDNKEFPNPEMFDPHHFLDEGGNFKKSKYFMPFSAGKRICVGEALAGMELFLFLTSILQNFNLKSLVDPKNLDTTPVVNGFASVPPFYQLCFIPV
# Outline: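 P450-Glo proluciferin substrate with CYP2C9 enzyme; 10 min RT preincubation, then NADPH regeneration 1 h at 37C; luciferin detection reagent 20 min RT, luminescence in relative luminescence units.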
# [9] = target: Cytochrome P450 1A2 (Homo sapiens) (UniProt P05177); assay: Cytochrome P450 Family 1 Subfamily A Member 2 (CYP1A2) small molecule antagonists: luciferase reporter qHTS assay (AID 1671199); note: nearly all actives have a fitted effect of over 50% in size; note: potency is the fitted concentration of half-maximal effect
# Chain of Cytochrome P450 1A2 (Homo sapiens) (P05177 whole entry, looked up): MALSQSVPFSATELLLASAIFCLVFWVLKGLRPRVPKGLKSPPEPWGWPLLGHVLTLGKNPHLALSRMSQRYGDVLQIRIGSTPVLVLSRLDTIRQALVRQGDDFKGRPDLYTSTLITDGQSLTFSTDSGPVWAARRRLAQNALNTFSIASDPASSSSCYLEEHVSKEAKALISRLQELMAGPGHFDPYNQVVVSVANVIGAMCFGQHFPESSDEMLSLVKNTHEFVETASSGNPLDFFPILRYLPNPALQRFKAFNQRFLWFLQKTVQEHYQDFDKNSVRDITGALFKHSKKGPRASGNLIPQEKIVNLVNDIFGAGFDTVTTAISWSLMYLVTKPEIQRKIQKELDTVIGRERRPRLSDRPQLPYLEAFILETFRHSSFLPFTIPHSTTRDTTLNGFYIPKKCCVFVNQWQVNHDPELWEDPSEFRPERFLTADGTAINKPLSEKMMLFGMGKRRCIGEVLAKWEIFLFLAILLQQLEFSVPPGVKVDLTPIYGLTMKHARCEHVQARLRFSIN
# Outline: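 Luminescence from luciferin formed by CYP1A2 from a proluciferin substrate, read 20 min after detection reagent. Compound was pre-incubated 10 min with enzyme-substrate, and reaction started with NADPH regeneration solution for 1 h at room temperature; furafylline control.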
# [10] = target: Voltage-gated inwardly rectifying potassium channel KCNH2 (Homo sapiens) (UniProt Q12809); assay: Human Ether-a-go-go-Related Gene (hERG) channel small molecule antagonists: fluorescence cell-based qHTS assay (AID 1671200)
# Chain of Voltage-gated inwardly rectifying potassium channel KCNH2 (Homo sapiens) (Q12809 whole entry, looked up): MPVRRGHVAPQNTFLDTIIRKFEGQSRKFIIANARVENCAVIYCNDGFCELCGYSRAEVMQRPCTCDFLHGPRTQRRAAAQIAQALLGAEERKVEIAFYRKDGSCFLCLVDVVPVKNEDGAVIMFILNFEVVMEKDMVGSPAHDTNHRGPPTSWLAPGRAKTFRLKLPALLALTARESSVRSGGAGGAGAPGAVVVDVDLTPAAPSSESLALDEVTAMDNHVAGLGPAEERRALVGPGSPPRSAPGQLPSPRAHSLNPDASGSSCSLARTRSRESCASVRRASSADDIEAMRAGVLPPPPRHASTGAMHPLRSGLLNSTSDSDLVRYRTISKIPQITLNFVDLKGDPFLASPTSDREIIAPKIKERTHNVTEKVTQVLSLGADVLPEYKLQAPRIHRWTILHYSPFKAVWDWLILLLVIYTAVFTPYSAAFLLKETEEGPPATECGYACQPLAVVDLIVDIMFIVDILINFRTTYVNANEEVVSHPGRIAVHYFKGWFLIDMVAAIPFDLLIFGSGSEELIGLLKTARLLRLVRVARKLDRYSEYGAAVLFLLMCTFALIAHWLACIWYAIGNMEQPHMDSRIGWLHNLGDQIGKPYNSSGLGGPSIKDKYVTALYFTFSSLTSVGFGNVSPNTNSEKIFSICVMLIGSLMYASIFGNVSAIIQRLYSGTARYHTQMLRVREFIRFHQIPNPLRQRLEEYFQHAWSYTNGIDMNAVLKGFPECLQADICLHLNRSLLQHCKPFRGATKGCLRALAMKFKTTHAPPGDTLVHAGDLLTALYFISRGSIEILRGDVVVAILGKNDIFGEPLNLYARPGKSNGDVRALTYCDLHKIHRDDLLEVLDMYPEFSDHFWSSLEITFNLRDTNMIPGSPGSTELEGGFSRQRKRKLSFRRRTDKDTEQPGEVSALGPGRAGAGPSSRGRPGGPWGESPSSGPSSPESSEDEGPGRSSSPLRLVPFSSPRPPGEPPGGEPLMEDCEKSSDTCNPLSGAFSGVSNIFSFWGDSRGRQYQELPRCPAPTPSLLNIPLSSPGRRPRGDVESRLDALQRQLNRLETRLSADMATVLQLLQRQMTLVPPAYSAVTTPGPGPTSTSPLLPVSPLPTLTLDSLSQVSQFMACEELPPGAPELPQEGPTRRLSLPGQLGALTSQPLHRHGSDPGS
# Outline: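 Thallium served as the potassium surrogate; its influx into dye-loaded U2OS cells carrying the channel was measured by fluorescence over 2 min.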
# [11] = target: Cytochrome P450 3A4 (Homo sapiens) (UniProt P08684); assay: Cytochrome P450 Family 3 Subfamily A Member 4 (CYP3A4) small molecule antagonists: luciferase reporter qHTS assay (AID 1671201); note: nearly all actives have a fitted effect of over 50% in size; note: potency is the fitted concentration of half-maximal effect
# Chain of Cytochrome P450 3A4 (Homo sapiens) (P08684 whole entry, looked up): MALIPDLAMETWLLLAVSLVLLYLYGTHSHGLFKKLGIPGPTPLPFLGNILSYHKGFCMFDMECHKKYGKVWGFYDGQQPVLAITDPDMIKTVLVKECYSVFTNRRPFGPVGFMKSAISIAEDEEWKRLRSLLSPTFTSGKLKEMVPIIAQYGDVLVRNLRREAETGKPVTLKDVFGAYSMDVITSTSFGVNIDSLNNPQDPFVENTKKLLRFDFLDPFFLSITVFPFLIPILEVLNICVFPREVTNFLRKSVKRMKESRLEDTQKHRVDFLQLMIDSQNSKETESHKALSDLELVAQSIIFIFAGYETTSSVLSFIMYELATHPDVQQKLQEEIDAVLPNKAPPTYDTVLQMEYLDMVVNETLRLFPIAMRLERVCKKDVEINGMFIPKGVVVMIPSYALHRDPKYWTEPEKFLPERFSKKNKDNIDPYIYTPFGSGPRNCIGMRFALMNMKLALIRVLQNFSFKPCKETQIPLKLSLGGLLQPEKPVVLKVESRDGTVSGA
# Outline: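 Relative luminescence units after 20 min with luciferin detection reagent served as read-out. Beforehand, CYP3A4 turned over a proluciferin substrate for 1 h at room temperature with NADPH regeneration, following 10 min compound preincubation.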
# [12] = Caspase-3/7 induction in CHO-K1 cells by small molecules, qHTS assay (AID 1346980); note: nearly all actives have a fitted effect of over 15% in size
# Outline: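 Wild-type CHO-K1 cells exposed to compounds for 17hr at 37 C, 5% CO2. Caspase-3/7 activity then measured by Caspase-Glo 3/7 luminescence after 30min at room temperature.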
# [13] = Caspase-3/7 induction in HepG2 cells by small molecules, qHTS cell viability counter screen (AID 1346981); note: series mostly up to about 92 µM; nearly all actives have a fitted effect of over 30% in size
# Outline: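 CellTiter-Fluor fluorescence measured viability in the same wells used for Caspase-Glo 3/7. HepG2 (wild type) at 2,000 cells/well were pre-incubated 5 hr, dosed, and given reagent at 16 hr, with 1 hr further at 37C.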
# [14] = target: Nuclear receptor subfamily 1 group I member 2 (Rattus norvegicus) (UniProt Q9R1A7); assay: Rat pregnane X receptor (rPXR) activation by small molecules, qHTS assay (AID 1346983); details: rPXR luciferase reporter cells, One-Glo luminescence, 24 h; max activation: stronger effect = higher value; note: nearly all actives have a fitted effect of over 20% in size
# Chain of Nuclear receptor subfamily 1 group I member 2 (Rattus norvegicus) (Q9R1A7 whole entry, looked up): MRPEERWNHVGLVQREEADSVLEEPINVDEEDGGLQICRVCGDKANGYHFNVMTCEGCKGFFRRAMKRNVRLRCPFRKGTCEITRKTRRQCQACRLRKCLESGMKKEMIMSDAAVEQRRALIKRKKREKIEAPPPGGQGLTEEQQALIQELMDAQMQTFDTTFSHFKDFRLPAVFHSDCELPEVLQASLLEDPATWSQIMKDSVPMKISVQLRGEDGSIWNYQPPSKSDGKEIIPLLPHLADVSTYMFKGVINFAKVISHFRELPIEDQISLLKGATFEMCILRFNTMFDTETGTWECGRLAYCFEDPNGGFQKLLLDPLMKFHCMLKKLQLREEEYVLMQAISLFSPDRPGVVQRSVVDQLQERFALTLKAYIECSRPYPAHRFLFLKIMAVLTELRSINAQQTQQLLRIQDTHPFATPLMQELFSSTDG
# Outline: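 Cell-based rPXR activation assay: rPXR cells, 2,000 per well, rested 5hr at 37 C, then exposed to compounds in DMSO for 24 hr at 37 C. Luciferase activity read by One-Glo luminescence after 30 min at room temperature.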
# [15] = target: Nuclear receptor subfamily 1 group I member 2 (Homo sapiens) (UniProt O75469); assay: Human pregnane X receptor (PXR) activation by small molecules, qHTS assay (AID 1346985); note: nearly all actives have a fitted effect of over 40% in size
# Outline: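 DPX-2 cells (HepG2 co-transfected with a PXR response element and a CYP3A4-promoter luciferase construct) were seeded at 2,000 per well, rested 5 hr at 37C, then exposed to DMSO-dissolved compounds for 24 hr. Activation was read as luciferase luminescence.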
SMILES,outcome [1],Potency [2],Potency [3],Potency [4],Potency [5],Potency [6],Potency [7],Potency [8],Potency [9],Potency [10],Potency [11],Potency [12],Potency [13],max activation [14],Potency [15]
O=C1OC(=O)C2CC=CCC12 (stereo unspecified),inactive,inactive,inactive,inactive,inactive,35.7 µM (active),80 µM (active),inactive,inactive,inactive,inactive,,,,
Cc1cc(N)n(-c2ccccc2)n1,inactive,inactive,inactive,inactive,,,28.3 µM (active),,39.9 µM (active),,,inactive,,,
Cc1nc(C)c(C)nc1C,inactive,inactive,inactive,inactive,inactive,inactive,inactive,inactive,35.6 µM (active),inactive,inactive,,inactive,,
Cc1c(N=C=O)cccc1N=C=O,inactive,inactive,inactive,inactive,inactive,inactive,72.4 µM (active),,,inactive,,,inactive,,
Cc1ccc(S(=O)(=O)NC(=O)NC2CCCC2)cc1,inactive,inactive,inactive,,inactive,inactive,inactive,,inactive,inactive,inactive,inactive,inactive,-4.06%,inactive
CCCCCCCCCCCCCCCCC(=O)O,inactive,inactive,inactive,inactive,inactive,inactive,inactive,inactive,inactive,inactive,inactive,inactive,,,
C[Si](C)(C)O[Si](C)(C)O[Si](C)(C)C,inactive,inactive,inactive,inactive,inactive,inactive,inactive,inactive,inactive,inactive,,,inactive,,
OCCc1ccncc1,inactive,inactive,inactive,inactive,inactive,,,,22.4 µM (active),,28.3 µM (active),inactive,,,
C/C(=C(\CCO)SS/C(CCO)=C(\C)N(C=O)Cc1cnc(C)nc1N)N(C=O)Cc1cnc(C)nc1N,inactive,inactive,inactive,inactive,inactive,inactive,inactive,inactive,inactive,,,,inactive,-1.12%,inactive
COc1cc(C)c(Cc2cnc(N)nc2N)cc1OC,inactive,inactive,inactive,inactive,inactive,inactive,inactive,inactive,inactive,,inactive,,inactive,-0.291%,inactive
CC(COc1ccccc1)NC(C)C(O)c1ccc(O)cc1 (stereo unspecified),inactive,inactive,inactive,inactive,23.7 µM (active),0.55 µM (active),8.71 µM (active),15.5 µM (active),17.4 µM (active),inactive,inactive,,inactive,3.54%,inactive
CCCC(=O)OCCC(C)C,inactive,inactive,inactive,inactive,inactive,inactive,inactive,inactive,inactive,inactive,inactive,,inactive,,
CCCc1ccc(OC)cc1,inactive,inactive,inactive,inactive,inactive,inactive,63.7 µM (active),,,,inactive,inactive,,,
CC(C)Cc1nccs1,inactive,inactive,inactive,inactive,inactive,12.9 µM (active),40.7 µM (active),,,inactive,inactive,,,,
O=C(OC1C[C@H]2CC[C@@H](C1)[N+]21CCCC1)C(O)(c1ccccc1)c1ccccc1 (stereo partly specified),inactive,inactive,inactive,inactive,inactive,4.9 µM (active),,inactive,inactive,inactive,,,inactive,-1.51%,inactive
C=CC(O)CCCCC (stereo unspecified),inactive,inactive,inactive,inactive,inactive,inactive,inactive,inactive,inactive,inactive,inactive,,inactive,,
CC(C)NC(=O)c1ccccc1N,inactive,inactive,inactive,inactive,inactive,inactive,inactive,inactive,,inactive,,inactive,,,
CCC(C)CCCC(C)(C)O (stereo unspecified),inactive,inactive,inactive,inactive,inactive,inactive,inactive,,inactive,inactive,,inactive,,,
Sc1nc(S)nc(S)n1,inactive,inactive,inactive,inactive,inactive,inactive,inactive,,inactive,,inactive,inactive,,,
CCC(C)C1N=C(C)C(C)S1 (stereo unspecified),inactive,inactive,inactive,inactive,34.4 µM (active),,39.9 µM (active),39.9 µM (active),,inactive,,,inactive,,
CC(=O)S[C@H](C(=O)N[C@H]1Cc2ccccc2[C@H]2CCC[C@@H](C(=O)O)N2C1=O)C(C)C,inactive,inactive,inactive,inactive,inactive,inactive,inactive,,inactive,inactive,inactive,inactive,,,

SMILES,outcome [1],Potency [2],Potency [3],Potency [4],Potency [5],Potency [6],Potency [7],Potency [8],Potency [9],Potency [10],Potency [11],Potency [12],Potency [13],max activation [14],Potency [15]
CCCCCCCCCCCCN1CCOCC1,inactive,inactive,inactive,,inactive,inactive,inactive,inactive,inactive,,,inactive,inactive,,
CCCCCCOC(=O)c1ccccc1,inactive,inactive,inactive,inactive,inactive,inactive,inactive,inactive,20 µM (active),inactive,inactive,,inactive,,
C(/C=C/C=C/Nc1ccccc1)=Nc1ccccc1,inactive,inactive,inactive,inactive,,71 µM (active),inactive,,,inactive,,,,,
O=C(Cl)c1cc(Cl)cc(Cl)c1,inactive,inactive,inactive,inactive,inactive,inactive,inactive,inactive,inactive,inactive,inactive,,inactive,,
COC(=O)c1cc(Cl)ccc1[N+](=O)[O-],inactive,inactive,inactive,inactive,,,79.6 µM (active),inactive,7.96 µM (active),,inactive,inactive,,,
O=c1c2ccccc2oc2ccccc12,inactive,inactive,inactive,inactive,inactive,inactive,28.3 µM (active),39.9 µM (active),0.564 µM (active),inactive,inactive,inactive,,,
CC(=O)Nc1cccc(N)c1,inactive,inactive,inactive,inactive,inactive,,57.2 µM (active),,,,,,inactive,,
Nc1ccc(C(=O)Oc2ccccc2)c(O)c1,inactive,inactive,inactive,,inactive,,,27.5 µM (active),11.5 µM (active),inactive,,inactive,inactive,0.405%,inactive
O=C1c2ccccc2C(=O)C1c1ccc2cc(S(=O)(=O)O)cc(S(=O)(=O)O)c2n1,inactive,37.2 µM (active),inactive,33.1 µM (active),inactive,inactive,,,43.2 µM (active),inactive,,inactive,,,
CCCC1CCCC(=O)O1 (stereo unspecified),inactive,inactive,inactive,inactive,inactive,inactive,inactive,39.9 µM (active),inactive,inactive,39.9 µM (active),inactive,,,
COC(=O)C(C)(C)C,inactive,inactive,inactive,inactive,inactive,inactive,32.2 µM (active),,40.5 µM (active),inactive,inactive,,inactive,,
CCOc1ccccc1O,inactive,inactive,inactive,inactive,inactive,inactive,inactive,inactive,inactive,inactive,inactive,inactive,,,
COc1ccc(/C=C/S(=O)(=O)NC(=O)c2ccc(C)cc2Cl)cc1,inactive,inactive,inactive,inactive,27.3 µM (active),inactive,inactive,17.8 µM (active),inactive,inactive,inactive,,inactive,,
CCOC(C)OCC,inactive,inactive,inactive,,inactive,inactive,69 µM (active),inactive,inactive,inactive,inactive,inactive,inactive,-4.85%,inactive
CC(C)(C)c1ccc(CCC=O)cc1,inactive,inactive,inactive,,inactive,inactive,,,,,,inactive,inactive,,
O=C(O)c1ccc(O)c(O)c1,inactive,inactive,inactive,inactive,inactive,inactive,79.6 µM (active),35.5 µM (active),31.7 µM (active),inactive,,,inactive,,
CC(C)CC(C)(C)C,inactive,inactive,inactive,inactive,inactive,36.9 µM (active),20.8 µM (active),36.9 µM (active),7.37 µM (active),inactive,32.9 µM (active),,inactive,,
CC(C)Oc1ccccc1O,inactive,inactive,inactive,inactive,inactive,inactive,,inactive,inactive,,inactive,inactive,,,
CC(C(=O)O)c1ccc2c(c1)Cc1cccnc1O2 (stereo unspecified),inactive,inactive,inactive,,,inactive,inactive,inactive,inactive,inactive,inactive,,inactive,-0.373%,
CC1=C(C)C(=O)C(CCCCC#CCCCC#CCO)=C(C)C1=O,inactive,inactive,inactive,,26.6 µM (active),15.5 µM (active),11 µM (active),6.92 µM (active),4.9 µM (active),,,inactive,inactive,,
O=P(c1ccccc1)(c1ccccc1)c1ccccc1,inactive,inactive,,inactive,27.3 µM (active),inactive,5.64 µM (active),6.33 µM (active),,,,inactive,inactive,,

# Reference: PubChem BioAssay (Tox21)
